TEAD-YAP inh – TEAD-YAP interaction inhibition; inhibition, % at 9.12 µM; actives 1.4% (n = 640,000); HEK-TIYL cells, TEAD-Gal4/YAP UAS-luciferase luminescence; AID 1259422; in the data active = inhibition above about 32%;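 also: 0% = median of test compound wells and 100% = reference inhibitor wells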
FBW7 act – activators of human E3 ligase FBW7; AlphaScreen FBW7–phospho-cyclin E peptide binding, activator screen; normalized activity (activation), % at 26.1 µM; actives 0.13% (n = 650,000); AID 1259310; in the data active = normalized activity above about 1.9%;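 also: purified mutant Fbw7 with reduced substrate affinity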
MITF primary – human MITF inhibition, primary screen | O75030 | AlphaScreen MITF homodimerization, bead proximity signal | actives 0.91% (n = 650,000) | inhibition, % at 2.6 µM | AID 1259374; in the data active = inhibition above about 50%;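 also: 0% = vehicle wells with protein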
Target sequence (O75030 whole entry, looked up): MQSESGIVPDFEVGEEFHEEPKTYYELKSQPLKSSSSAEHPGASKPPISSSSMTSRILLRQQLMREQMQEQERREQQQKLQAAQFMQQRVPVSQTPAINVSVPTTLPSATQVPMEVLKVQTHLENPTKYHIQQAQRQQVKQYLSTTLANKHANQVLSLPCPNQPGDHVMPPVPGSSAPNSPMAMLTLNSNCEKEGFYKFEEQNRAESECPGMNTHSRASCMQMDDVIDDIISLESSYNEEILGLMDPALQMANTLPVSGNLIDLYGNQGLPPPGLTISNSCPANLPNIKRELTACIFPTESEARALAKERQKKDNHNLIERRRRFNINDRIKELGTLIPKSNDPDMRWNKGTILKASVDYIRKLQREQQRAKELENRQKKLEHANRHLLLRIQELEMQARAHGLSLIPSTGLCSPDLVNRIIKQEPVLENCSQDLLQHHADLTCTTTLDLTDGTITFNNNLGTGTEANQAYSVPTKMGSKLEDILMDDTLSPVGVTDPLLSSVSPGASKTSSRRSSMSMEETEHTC
GPR151 ag – activators of human GPR151 | Q8TDV0 | activation, % at 11.2 µM | actives 1% (n = 650,000) | PathHunter beta-arrestin GPR151 cells, luminescence | AID 1508602; in the data active = activation above about 4.9%;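 also: 0% = median of compound wells and 100% = cells with positive control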
GPR151 conf act – confirmation of human GPR151 activators; shares compounds with GPR151 ag; GPR151 PathHunter beta-arrestin cells, luminescence, 90 min; % of EA-reagent control over plate median; activation, % at 11.2 µM; 6,700 tested, under 10 active;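 active = mean percent activation across replicates above the confirmation screen cutoff of 4.91%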
GPR119 ag – activates human GPR119 in a GPR151 counter-screen; shares compounds with GPR151 ag; GPR119 PathHunter beta-arrestin cells, luminescence, 90 min; 0 = compound-well median, 100 = enzyme-acceptor control; activation, % at 11.2 µM; actives 0.3% (n = 6,700); AID 1508611;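 active = mean percent activation in the counterscreen above 29.09%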;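 also: counterscreen on off-target GPR119 to flag nonselective hits from the GPR151 activator screen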
* marks the source's active call; other numbers are inactive results; x = not tested or not shown; ! = a repeat was not active. Shown are actives, neighbours in structure and some others; about 3.5% of the full set was active somewhere.

SMILES | TEAD-YAP inh | FBW7 act | MITF primary | GPR151 ag | GPR151 conf act | GPR119 ag
CCOc1ccc(Cl)cc1S(=O)(=O)NC(C)c1ccccc1 (stereo not given) | -9 | 0 | -6 | 5.1* | 0 | 5
COc1cccc(NC(=O)c2cc(=O)c3ccccc3o2)c1 | -40 | 0 | 1 | 4.9* | 0 | 1
CCC(=O)Nc1cnc(NC(=O)c2ccc(Cl)cc2)cc1C | -13 | 0 | 8 | 0 | x | x
CC(=O)C(Sc1nnc(Nc2ccc(C(C)C)cc2)s1)C(C)=O | -33 | 0 | 9 | 6.0* | 0 | -4
Cn1c2ccccc2c(=O)c2c(=O)n(CCc3ccccc3)c(-c3ccco3)nc21 | -2 | 0 | -12 | 9.4* | 0 | -5
CC1=NN(c2ccc(C)cc2)C(=O)/C1=C/c1ccc2c(c1)OCO2 | -4 | 0 | -4 | 5.3* | 0 | -1
CCOP(=O)(OCC)c1nc(-c2cccc3ccccc23)oc1NCc1ccco1 | -8 | 0 | -2 | 5.3* | 0 | -13
COc1ccc(CN2CCN(c3ccccc3)CC2)c(OC)c1OC | -7 | 0 | 27 | 0 | x | x
CCOC(=O)C1CCN(CCC(=O)Nc2ccc(Br)c(C)c2)CC1 | -9 | 2 | 9 | 10* | 0 | -8
NC(=O)N/N=C\c1cccc([N+](=O)[O-])c1 | 0 | 0 | 10 | 7.6* | -1 | -4
Cc1ccc(N2CCN(S(=O)(=O)c3cc(C(=O)Nc4cc(Cl)cc(Cl)c4)ccc3F)CC2C)cc1 (stereo not given) | 5 | 0 | 11 | 5.7* | 0 | 4
Cc1oc(-c2cccc(Cl)c2)nc1COC(=O)c1nnn(-c2cccc(F)c2)c1C | -1 | 0 | -12 | 6.0* | -1 | -12
COC(=O)CCC(=O)Nc1sc(C)c(C)c1C(N)=O | -5 | 0 | 2 | 1 | x | x
Cc1cc(C)c2c(CC(=O)N(CC#N)CC#N)coc2c1 | 12 | 0 | 2 | 0 | x | x
COc1ccc(C(=O)Nn2c(C3CC3)nc3ccccc3c2=O)c(OC)c1 | 0 | 1 | 22 | -1 | x | x
CCCOC(=O)C1=C(C)NC2=C(C(=O)CC(c3ccc(OC)c(OC)c3)C2)C1c1ccccc1C (stereo not given) | 0 | 0 | -7 | 1 | x | x
COC(C(=O)Nc1c(F)cccc1F)c1ccccc1 (stereo not given) | -1 | 1 | 1 | 5.9* | 0 | -8
CCOC(=O)c1cnn2c(C)c(Cc3ccc(Cl)nc3)c(C)nc12 | -2 | 0 | 1 | -1 | x | x
CN(NC(=O)Oc1ccccc1)c1ncc(C(F)(F)F)cc1Cl | 6 | 0 | -6 | 1 | x | x
COC(=O)CN(c1ccccc1OC)S(=O)(=O)c1ccc(OC)cc1 | 2 | 0 | -2 | 7.1* | 0 | 2
COc1cc(/C=C2/C(=O)NC(=S)N(c3ccc(C)cc3)C2=O)cc(OC)c1OC | 4 | 0 | 22 | 1 | x | x
Cc1c(Cl)cccc1NC(=O)C(=O)NCCO | -11 | 0 | -2 | 5.2* | 0 | 3
Brc1ccc2nc(-c3c[nH]c4ccccc34)cn2c1 | -29 | 0 | 2 | 7.1* | 0 | -8
c1ccc(-n2cnc3c(NCCN4CCOCC4)nc(Nc4ccncn4)nc32)cc1 | 29 | 0 | 10 | -1 | x | x
Cc1ccccc1-c1nnc(SCC(=O)N2CCN(c3ccccc3)CC2)o1 | 12 | 0 | 5 | 6.5* | 1 | 6
SMILES | TEAD-YAP inh | FBW7 act | MITF primary | GPR151 ag | GPR151 conf act | GPR119 ag
COc1ccc(C2=NN3C(C2)c2cc(Cl)ccc2OC3c2ccccc2)cc1 (stereo not given) | -68 | 0 | -5 | -1 | x | x
CC1(C)C(c2ccco2)=[N+]([O-])C2(CCCCCC2=O)N1O (stereo not given) | 0 | 0 | -2 | 7.7* | 0 | 14
O=C(/C=C/c1ccc(F)cc1)Nc1ccc([N+](=O)[O-])cc1Br | -4 | 0 | -8 | 1 | x | x
CCOc1cc(/C=C2/C(=O)NN(c3cccc(C)c3)C2=O)cc([N+](=O)[O-])c1O | 2 | 0 | 10 | 6.0* | 1 | 1
COc1ccc(OCCCCOc2ccc([N+](=O)[O-])cc2)cc1 | 3 | 0 | 9 | 0 | x | x
Nc1c(Cl)cc(Cl)cc1C(=O)OCC(=O)N1CCCC1 | -6 | 0 | 4 | 7.5* | 2 | 5
COc1ccc(C2SCCN2S(=O)(=O)c2ccc(NC(C)=O)cc2)cc1 (stereo not given) | 14 | 1 | 13 | 3 | x | x
O=S(=O)(c1ccccc1)N1N=C(c2ccccc2)CC1c1ccco1 (stereo not given) | 20 | 0 | 10 | 5.4* | 0 | -2
Cc1cc(C)n2c(SCC(=O)NC(=O)NC(C)(C)C)nnc2n1 | 7 | 0 | 1 | 5.5* | 0 | 6
CCOC(=O)C1(CC2CC2)CCN(Cc2ccc(NC(C)=O)cc2)CC1 | -6 | 0 | -3 | 0 | x | x
COc1ccc(-c2csc(NC(=O)c3ccc(C)o3)n2)cc1 | 0 | 0 | 10 | 9.6* | 0 | 12
CCOc1ccccc1-n1c(C)cc(/C=C2\C(=N)N3C(C)=CSC3=NC2=O)c1C | 7 | 1 | -2 | 1 | x | x
CC(C)(C)Nc1nc(-c2cccc(Br)c2)cs1 | -21 | 0 | -4 | 7.5* | 1 | -9
CCOC(=O)c1sc2nccc(N(C)C)c2c1N | -18 | 0 | 3 | 2 | x | x
Cc1ccc2[nH]c(C)c(Br)c(=O)c2c1 | 7 | 0 | -13 | -1 | x | x
CC(=O)c1ccc(OCCN2CCCCC2)cc1 | -3 | 0 | 32 | 0 | x | x
Nc1nnc(Cc2cccc(Br)c2)s1 | 1 | 0 | 11 | 11* | 1 | 22
O=C(Cc1cccs1)Nc1ccc2c(c1)CCC2 | -44 | 0 | 3 | 0 | x | x
COc1cc(Cl)cc(/C=C2\C(=O)NN(c3ccccc3)C2=O)c1O | -1 | 0 | -4 | 5.7* | 1 | 18
CCc1ccccc1N(CC(=O)Nc1ccccc1Cl)S(C)(=O)=O | 4 | 0 | -5 | 14* | -1 | 1
Cc1ccc(/C=N/NC(=O)c2cc(-c3ccccc3)n[nH]2)cc1 | -8 | 0 | -5 | 1 | x | x
O=C1NN(c2ccc(F)c(Cl)c2)C(=O)/C1=C\c1cccc(I)c1 | 8 | 0 | 7 | 5.2* | 0 | 9
COCCn1c(C)cc(/C=C2/C(=O)NC(=O)N(C3CCCCC3)C2=O)c1C | 9 | 0 | 8 | 7.0* | -1 | -12
